High-throughput results as filed in PubChem BioAssay.
Pf Dd2 growth: Plasmodium falciparum Dd2 growth inhibition | 120,000 compounds, 4.3% hits | P. falciparum Dd2 growth, SYBR Green, 72 h | Potency, µM (doses to about 28.9 µM), hits mostly inhibitors; active = well fitted inhibition curve with a large enough effect; also: nearly all actives have a fitted effect of over 65% in size
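Infected erythrocytes (Dd2, 0.3% parasitemia, 2.5% hematocrit final) are added to compound in RPMI-1640/Albumax II medium, grown 72 h at 37C in low oxygen, then lysed with saponin/Triton-X containing SYBR Green and read by fluorescence.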
Each line names hits and unclear results; the compound was inactive in the other large screens; ! = not active in a repeat. Only a selection was taken, and hits are over-represented in it overall.

CC(=O)Nc1ccc(CN2CCC3(CC2)COc2ccccc2NC3=O)cc1	none
COc1ccc(-c2nc3c(c(-c4ccccc4)n2)CN(C(=O)c2ccccc2Cl)CC3)cc1	Pf Dd2 growth 10µM
c1ccc(-c2noc(CCNC3CCC4(CCNCC4)CC3)n2)nc1	none
O=C(c1ccc2c(c1)OCO2)N1CCN(c2cc(-c3cccs3)[nH]n2)CC1	none
Cc1ccc(Nc2nnc(-c3ccc(C)c(S(=O)(=O)N4CCOCC4)c3)c3ccccc23)c(C)c1	Pf Dd2 growth 7.94µM
COc1cccc(N2C(=O)NC(=NC3CCCCC3)C23CCCN(C(=O)c2ccc(C(F)(F)F)cc2)C3)c1 (centres undefined)	none
COc1cc(F)ccc1-c1cnc2n[nH]c(-c3ccc4c(c3)OCO4)c2n1	none
O=C(NCCc1noc(-c2ccncc2)n1)NC1CCCCC1	none
Cc1ccc(N2C(=O)CSC23C(=O)N(CC(=O)Nc2ccccc2F)c2ccccc23)cc1C (centres undefined)	Pf Dd2 growth 11µM
CCC(=O)Nc1ccc(-c2c(-c3ccc(F)cc3)nn(-c3ccc(F)cc3)c2OC(C)=O)cc1	none
CC(=O)NC1CCN(C(=O)c2coc(COc3ccc4c(c3)OCO4)n2)C1 (centres undefined)	none
O=C(C1CCCC1)N1CC2(CCN(C3COC3)CC2)Cc2ccccc21	none
O=C(NCCc1cccnc1)C1CCCN(C2CCOCC2)C1 (centres undefined)	none
CC(C)(C)OC(=O)N1CCC(c2c(C(=O)NCc3ccc(F)cc3)cnn2-c2ccc(F)cc2)CC1	none
O=C(N[C@@H]1COCC[C@H]1OCc1ccccn1)c1cnc(C2CC2)nc1	none
O=C(NC1CC1)c1nc(-c2cccc(C(F)(F)F)c2)c2ccccn12	none
CC1=C[C@@H](CNCc2ccncc2)[C@H](C(C)C)C[C@H]1Cc1nnc(C)o1	none
COc1ccc(CC(=O)N2CCc3nc(-c4ccc(Cl)cc4)nc(-c4ccccc4)c3C2)cc1	none
COc1ccc(NC(=O)NC[C@H]2Cn3cc(-c4ccc(C)cc4)nc3CO2)cc1	Pf Dd2 growth 2.5µM
CCc1cccc(C)c1NC(=O)C1CCCN1S(=O)(=O)c1cccc2nsnc12 (centres undefined)	Pf Dd2 growth 5µM
COc1ccc(NC(=O)c2c(NCc3ccc(C)o3)sc3c2CCC(C)C3)cc1 (centres undefined)	Pf Dd2 growth 8.9µM
O=C(NC1CC(c2nnc(CO)n2C2CC2)C1)c1n[nH]c2c1COCC2 (centres undefined)	none
O=C(CN1C(=O)NC2(CCOCC2)C1=O)Nc1ccc(Cl)cc1F	none
Cc1cc(N2CCN(C)CC2)nc2ccc(NC(=O)Nc3ccccc3Cl)cc12	Pf Dd2 growth 3.16µM
N#Cc1cccc(CN2CCCCCNC(=O)[C@@H]3CCC[C@@H]32)c1	none
CN1CC2(C1)C(=O)N(Cc1cccc(Cl)c1)C(=O)[C@@H]1C[C@@H](O)CN12	none
O=C(c1cccnc1)N1CCC(Oc2cccnc2)C1 (centres undefined)	none
CCCCC(=O)NC1CCN(c2cnn(C)c(=O)c2)CC1	none
O=C(c1cc(F)ccc1F)N1CCC2(CC1)NC(=O)N(Cc1ccccc1)C2=O	none
CN(CC1CCOC1)C(=O)Nc1c(F)cccc1F (centres undefined)	none
CN1C(=O)C2(CCN(C(=O)c3cc4c(s3)CCCC4)CC2)c2ccccc21	none
COCCNc1nc(-c2c(C)noc2C)cc2cc(CO)oc12	none
CN(C)S(=O)(=O)N1CCC2(CCCN(Cc3ccc(F)c(F)c3)C2=O)C1 (centres undefined)	none
COc1cc(SC)c(OC)cc1CN1CCC2(CC(=O)NC2=O)C1 (centres undefined)	none
CC1=C[C@@H](CNC(=O)C2CC2)[C@H](C(C)C)C[C@H]1Cc1nnc(-c2ccccc2F)o1	Pf Dd2 growth 15.8µM
Cc1cccc(CN(C)C(=O)c2cc(-c3cnc(C)nc3)nc3cc(F)ccc23)n1	none
O=S(=O)(c1ccccc1Cl)N1CCCC(CO)(Cc2cccc(Cl)c2)C1 (centres undefined)	none
Cc1nc(N2CCC(NC(=O)c3cc4ccccc4[nH]3)CC2)cc(C(F)(F)F)n1	Pf Dd2 growth 2µM
O=C(c1ccoc1)N1CCC(N2C(=O)C3(CCCCC3)C2c2ccncc2)CC1 (centres undefined)	none
COc1ccc(/C=C/C(=O)Nc2cc(-c3nc4ccccc4o3)ccc2OC)cc1	none
Cc1cccc(CN2C(=O)c3ccccc3S(=O)(=O)c3ccc(C(=O)OCC4CCCO4)cc32)c1 (centres undefined)	none
Cc1ccc(Nc2c(-c3cccc(Cl)c3)nc3cccc(C)n23)cc1	none
CCOc1cccc(CNC(=O)c2cc3c(=O)[nH]c(C)cn3n2)c1	none
CCn1nccc1C(=O)NC1CCCN(c2cc(N(C)C)ncn2)C1 (centres undefined)	none
CCNC(=O)c1cccnc1OC1CCN(Cc2ccccn2)C1 (centres undefined)	none
Cc1noc(-c2nc(-c3ccc(N(C)C)cc3)no2)n1	none
CC1=C[C@@H](CN2CCOCC2)[C@H](C(C)C)C[C@H]1Cc1nnc(-c2ccncc2)o1	none
COc1ccccc1-c1ncc(CNc2ncncn2)s1	none
COc1ccccc1NC(=O)C1=C(C)Nc2nc3ccccc3n2C1c1cccc(OC)c1OC (centres undefined)	none
O=C1NCCCCCCN(C(=O)COc2ccc(F)cc2)[C@H]2CCCC[C@@H]12	none
O=C1[C@H]2CN(Cc3ccc(C(F)(F)F)cc3)C[C@H]2C(=O)N1CCc1ccccc1	none
CN(Cc1ccncc1)C1CCOc2ccccc21 (centres undefined)	none
CCOCCN1C(=O)COC[C@@H]1[C@H](O)c1ccc(NC(=O)c2ccco2)cc1	none
O=c1[nH]c(C2CCN(Cc3ccc(-c4cccnc4)cc3)CC2)nc2ccc(F)cc12	Pf Dd2 growth 4.5µM!
O=C(COc1ccccc1F)c1ccc2c(c1)N(CC(=O)N1CCOCC1)C(=O)CO2	none
Cn1ccnc1CN1C[C@@H](F)[C@@H](OCc2nc3ccc(F)cc3[nH]2)C1	none
CCCCOC(=O)c1ccc(N2CC3CCC(C2)N3CC(F)(F)F)nn1	none
COc1cccc(NC(=O)Nc2ccc3nc(N4CCN(C)CC4)cc(C)c3c2)c1	Pf Dd2 growth 2.51µM
Cc1ccc(-c2nnc(Nc3cccc(O)c3)c3ccccc23)cc1S(=O)(=O)N1CCOCC1	none
Cn1ccc(NC(=O)[C@@H]2C[C@@H](c3ccc(F)cc3)N(Cc3ccccc3)C2)n1	Pf Dd2 growth 13µM
CC(=O)NCC(=O)N1CCCC(C(=O)Nc2cccc(-c3ccc(F)cc3)c2)C1 (centres undefined)	none
COc1cccc(NC(=O)C2CC(=O)N(c3n[nH]c4cccc(F)c34)C2)c1 (centres undefined)	none
CCOc1ccc2c(n1)CCN(C(=O)c1ccc(OC)cc1)C2	none
COc1cccc(-c2nc(-c3nnn4c3COC(c3ccc(C)cc3)C4)no2)c1 (centres undefined)	none
COc1cc(C(=O)N2C[C@@H](C)[C@@](C)(O)C2)ccn1	none
CC(=O)N1CCN(C[C@@H]2C=C(C)[C@H](Cc3nnc(-c4ccccc4F)o3)C[C@H]2C(C)C)CC1	Pf Dd2 growth 12.6µM
CCOc1ccc(C(=O)Nc2ccc3nc(SCC(=O)N4CCOCC4)sc3c2)cc1	Pf Dd2 growth 8.91µM
CN1CCC(O)(Cc2nc3c([nH]2)CC(C)(C)CNC3=O)CC1	none
COc1ccc(N2CCN(C(=O)CSc3n[nH]c(-c4ccccc4Cl)n3)CC2)cc1	none
Cc1ccc(CN(C)Cc2cnc(S(=O)(=O)C(C)C)n2CCc2ccccc2)o1	none
FC(F)(F)CN1C2CCC1CN(c1nnc(Cl)c3ccccc13)C2	Pf Dd2 growth 0.71µM
c1cc(-c2cc(-c3cn[nH]c3)c3cncn3c2)cc(N2CCOCC2)c1	none
